Bioassay records from PubChem.
TDP1 cell CPT = qHTS for Inhibitors of human tyrosyl-DNA phosphodiesterase 1 (TDP1): qHTS in cells in presence of CPT; chicken DT40 Tdp1-/-;hTDP1 cells + 20 nM CPT, ATP luminescence, 48 h; Potency, µM (doses to about 46.2 µM), inactives show at the highest dose activity change, negative = growth inhibition, most hits filed as inhibitors; 420,000 tested, 12% active; also: potency is read from the fitted curve at half-maximal effect; nearly all actives have a fitted effect of over 55% in size
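Cell growth measured by CellTiter-Glo luminescence after a minimum 48 h, 37 C compound exposure with 20 nM CPT in Tdp1-knockout DT40 cells stably expressing hTDP1, seeded 400/well; qHTS titration format.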
DT40 TDP1 no CPT = qHTS for Inhibitors of human tyrosyl-DNA phosphodiesterase 1 (TDP1): qHTS in cells in absence of CPT; Potency, µM (doses to about 46.2 µM), for inactives: at the highest dose activity change, negative = growth inhibition, actives largely listed as inhibitors; 420,000 tested, 15% active; AID 686978, 2013; DT40 Tdp1-/- hTDP1 cells, no CPT, ATP luminescence, 48 h; also: potency is read from the fitted curve at half-maximal effect; nearly all actives have a fitted effect of over 55% in size
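Compound effects on proliferation are scored in DT40 Tdp1-/-;hTDP1 cells in the absence of CPT. ATP levels (CellTiter-Glo luminescence) are recorded after a ≥48 hr, 37 °C incubation.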
HT1080 IDH1KD tx = qHTS for induction of synthetic lethality in tumor cells producing 2HG: qHTS for the HT-1080-IDH1KD cell line; Potency, µM (titrated, usually from 46.1 µM), without a hit: at the top dose activity, negative = toxicity, actives largely listed as cytotoxic; HT-1080 IDH1 knockdown viability, ATP luminescence, 48 h; 360,000 tested, 2% active;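 also: potency is read from the fitted curve at half-maximal effect; 0% = DMSO wells and -100% = cell-free medium wells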
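Cytotoxicity counter-line: IDH1KD HT-1080, 48 h, CellTiter-Glo. Curves classed by r2, magnitude and activity.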
HT1080-NT tox = qHTS for induction of synthetic lethality in tumor cells producing 2HG: qHTS for the HT-1080-NT fibrosarcoma cell line; HT-1080-NT fibrosarcoma viability, CellTiter-Glo ATP luminescence, 48 h; Potency, µM (series often up to 46.1 µM), inactives show top-dose activity, negative = less viability, hits mostly cytotoxic; 360,000 tested, 1.6% active; AID 686970, 2013;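 also: NT is the 2HG producing partner of a matched IDH1 knockdown line; potency is read from the fitted curve at half-maximal effect; 0% = DMSO-treated cells and -100% = media-only wells without cells; nearly all actives have a fitted effect of over 55% in size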
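Read-out is CellTiter-Glo luminescence after 10 minutes at room temperature, following 48 hours' compound treatment of HT-1080-NT cells (750 cells/well, RPMI, 5% FBS, 37 degrees C).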
IL1B secr inh = qHTS for Inhibitors of Inflammasome Signaling: IL-1-beta AlphaLISA Primary Screen; 360,000 tested, 4.7% active; activity change, % at 57.5 µM; THP-1 LPS/ATP IL-1B secretion, AlphaLISA, 16 h; stronger effect = lower value; in the data active = activity change below about -50%; inconclusive = mostly about -30% to -49%
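Secreted IL-1B measured by AlphaLISA bead assay after 16 h compound exposure of THP-1 cells; compounds (final up to 57.5 uM) added 1 h before LPS (250 ng/mL) and ATP (1.25 mM) stimulation; lower signal means less secretion.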
* = called active by the depositor; ? = inconclusive; / = no result given; [ ] = remark or other dose. In the library only some 19% were active in any assay of this set; here they are far more common. Unless noted, calls follow the shape of the dose curve; as a rule, active = well fitted curve in the direction sought with a large enough effect; inconclusive = small, poorly fitted or top-dose-only effect, or another doubt; inactive = no such curve, though single readings can be large; an effect the other way counts as inactive or inconclusive. Unless noted, % is scaled to controls: 0 for no effect and ±100 for the full control effect.

SMILES	TDP1 cell CPT	DT40 TDP1 no CPT	HT1080 IDH1KD tx	HT1080-NT tox	IL1B secr inh
CCOc1ccc(NC(=O)c2c(Nc3ccc(OC)cc3OC)sc(C(=O)c3ccc(Cl)cc3)c2N)cc1	12µM*	13µM*	/	/	/
CCOc1ccc(/C=N/NC(=O)c2ccc(F)cc2)cc1CN1CC2CC(C1)c1cccc(=O)n1C2 (configuration not stated)	?	?	-25%	1%	-19
C=CCNC1=C2C[C@@H](C)C[C@H](OC)[C@H](O)[C@@H](C)/C=C(\C)[C@H](OC(N)=O)[C@@H](OC)/C=C\C=C(/C)C(=O)NC(=CC1=O)C2=O	1.1µM*	0.38µM*	/	/	/
O=C(CCNS(=O)(=O)c1ccc2c(c1)CCN2C(=O)C1CC1)Nc1ccc(F)cc1F	8.2µM*	13µM*	/	/	/
CCN(CC)c1ccc(N=Cc2c(C)[nH]c3ccccc23)cc1	6.5µM*	9.2µM*	?	?	23
CCOC(=O)c1sc(NC(=S)NC(=O)c2ccco2)nc1C	-4%	-27%	-2%	2%	12
CC(Oc1ccc(C(C)(C)C)cc1)c1ccnc2nc(/N=C/N(C)C)nn12 (configuration not stated)	16µM*	?	?	-7%	-3
Cc1ccc(NC(=O)CC2Sc3ccc(C(F)(F)F)cc3NC2=O)cc1 (configuration not stated)	-8%	1%	/	/	/
O=C(CN1C(=O)CCC1=O)NNc1ccc2ccccc2c1	-9%	-13%	2.3µM*	2.9µM*	19
CC(C)(C)C(=O)Nc1cc(NC(=O)C(C)(C)C)cc(C(=O)Nc2c[nH]c(=O)[nH]c2=O)c1	8%	-10%	21%	4%	/
CCc1cccc(C)c1NC(=O)C(CC)Sc1nncn2c1cc1occc12 (configuration not stated)	21µM*	21µM*	/	/	/
COc1ccccc1C1CCN(c2cc(O)ccc2[N+](=O)[O-])CC1	-21%	?	?	?	-6
CC1CCN(S(=O)(=O)c2ccc(NC(=O)Cc3ccc(S(=O)(=O)N4CCOCC4)s3)cc2)CC1	18µM*	23µM*	-16%	-26%	17
Cc1ccccc1OCCCCn1c(CO)nc2ccccc21	9.2µM*	10µM*	-25%	?	-21
COc1cc(CNCCSc2nnnn2C)cc(Br)c1OCc1ccc(F)cc1	?	26µM*	?	?	-50*
COc1ccc(C)cc1S(=O)(=O)N1CCN(C)CC1c1ccccc1 (configuration not stated)	?	-14%	-2%	0%	-5
CN1CCN(C(c2ccc(F)cc2)c2nnnn2Cc2cccs2)CC1 (configuration not stated)	-10%	-23%	0%	-1%	?
CC(C)CC1Nc2ncnc(N3CCN(c4ccccn4)CC3)c2N(Cc2ccc(Br)cc2)C1=O (configuration not stated)	?	?	?	1%	?
COc1ccc(-c2nc3c(c(SCC(=O)Nc4cc(C)cc(C)c4)n2)Cc2c(CO)cnc(C)c2O3)cc1	-4%	-12%	/	/	/
COc1ccccc1N1CCN(C(=O)c2oc3ccccc3c2NC(=O)C(C)Oc2ccccc2)CC1 (configuration not stated)	?	16µM*	/	/	/
CCOC(=O)c1ccc(N=Cc2c(O)c3ccccc3oc2=O)cc1	1%	-12%	?	-17%	37
COc1ccccc1CCC(=O)Nc1cc(S(=O)(=O)N2CCOCC2)ccc1N1CCCC1	?	29µM*	7%	8%	-24
CC(C)(C)CN1CCN(CC#Cc2ccccc2)CC1CCO (configuration not stated)	?	10µM*	-3%	-2%	13
C[C@@H]1CCCCO[C@@H](CN(C)C(=O)c2ccccc2)[C@@H](C)CN([C@H](C)CO)C(=O)c2cc(N(C)C)ccc2O1	1%	-20%	4%	1%	-14
CCN(C[C@H]1N[C@@](Cc2ccccc2)(C(=O)OC)[C@H]2C(=O)N(C)C(=O)[C@@H]12)C(=O)c1ccc(C)cc1	-10%	-18%	12%	16%	-16
SMILES	TDP1 cell CPT	DT40 TDP1 no CPT	HT1080 IDH1KD tx	HT1080-NT tox	IL1B secr inh
O=C(NC1CCCCC1)c1ccc(-c2ccccc2F)o1	?	?	-1%	-1%	-13
O=C1c2ccccc2C(Nc2ccc3c(c2)OCCO3)N1c1ccc(Cl)cn1 (configuration not stated)	?	16µM*	-4%	-5%	19
Cc1ccc(S(=O)(=O)c2nnn3c2nc(Nc2ccc(C(C)C)cc2)c2sccc23)cc1C	4.1µM*	4.6µM*	/	/	/
CCCN(CCC)c1nc(N)c(C#N)c(CC#N)c1C#N	15µM*	23µM*	-13%	-11%	25
CN(Cc1ccccc1)S(=O)(=O)c1ccc(Cl)c(C(=O)NCCCN2CCCC2=O)c1	?	16µM*	-5%	5%	24
COC(=O)C[C@H](NC(=O)Cn1cnc2c(SC)nc(N)nc21)C(=O)OC	2%	21%	3%	8%	26
CC1CCN(c2c([N+](=O)[O-])c(=O)oc3ccccc23)CC1	16µM*	23µM*	18%	14%	-14
CC(=O)Nc1cccc(-c2nnc(SCC(=O)c3cc([N+](=O)[O-])ccc3Br)o2)c1	5.2µM*	5.2µM*	/	/	/
CN(C)C=NC(=O)c1cc2c(n(-c3ccccc3)c1=O)CC(C)(C)CC2=O	3%	2%	/	/	/
Cc1nc2cc(-c3ccccc3)nn2c(C)c1CCC(=O)NCc1ccco1	-3%	-19%	-1%	-1%	-3
CC(C)(C)C(=O)c1cnc(Nc2ccccc2Cl)s1	-22%	-26%	-9%	-20%	?
COc1ccccc1N1CCN(CC(=O)Nc2ccccc2C(=O)NCCc2ccccc2)CC1	15µM*	16µM*	1%	2%[9.24 µM]	14
Nc1c(-c2cccc(Cl)c2)cnn1-c1cccc(C(F)(F)F)c1	?	16µM*	-28%	?	-61*
Cc1ccc(OCCCCNC2CCCCC2)c(C)c1	21µM*	12µM*	?	?	-63*
CC(NC(=O)CNC(=O)C1CCCCC1)c1ccc(S(N)(=O)=O)cc1 (configuration not stated)	7%	-9%	-3%	-20%	-3
O=C(CCNC(=O)c1ccccc1Cl)Nc1nc(-c2ccc3ccccc3c2)cs1	?	?	-17%	-4%	?
COc1ccc2c(c1)C(CC(C)=O)N(c1ccc(-c3cnc(OC)nc3)cc1)C(c1ccsc1)=C2 (configuration not stated)	-15%	?	2%	0%	13
CCn1c(SCC(=O)Nc2ccc(NC(=O)c3ccco3)cc2)nnc1-c1cccs1	-26%	-11%	-16%	?	-16
CCNC(=O)c1c(NC(=O)Cc2coc3ccc(CC)cc23)sc2c1CCCC2	-18%	-7%	/	/	/
CC12CCC(=O)C=C1C(O)CC1C2CCC2(C)C1CCC2(O)C(=O)CO (configuration not stated)	?	-18%	-3%	0%	4
